17 compounds from PubChem BioAssay can be followed below.

The subject of experiment [1] is Human papillomavirus type 1a protein E7 (residues 44-93). Put plainly: HPV1a E7 fragment binders on microarrays, primary screen, biochemical, small-molecule microarray, residues 44-93, 635 nm fluorescence (AID 1108).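 Also: E7 fragment applied at 1 µg/mL in TBST for 1 h at 4 C; score combines spot fluorescence with its signal to noise ratio.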 The conditions noted are these: small-molecule microarray binding, fluorescence 635 nm; higher = more signal.
Experiment [2] in a line: modulators of HCV replicon luciferase signal, primary screen, HCV replication inhibitor project, Huh7 cells, luciferase reporter (AID 1109).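 Also: huh7 hepatoma cells harbouring a luciferase neomycin HCV replicon reporter; luciferase luminescence as measure of HCV replicon replication; test concentration not given here.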 The note with it: 48 h, higher = more signal. (Replicon systems follow genome replication, usually without infectious particles.)
Experiment [3] concerns the target Left-right determination factor 2 (Homo sapiens) (UniProt O00292). Put plainly: LEFTY2 binders on small-molecule microarrays, primary screen, biochemical, small-molecule microarray, 635 nm fluorescence scan (AID 1110). The conditions noted are these: LEFTY2 binding, higher = more signal.
The target in experiment [4] is Calmodulin-1 (Homo sapiens) (UniProt P0DP23). The experiment can be described thus: CALM1 binders on microarrays, EGTA buffer, profiling panel, biochemical, small-molecule microarray, Cy5-labelled CALM1 (AID 1111).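 Also: labelled calmodulin applied in Tris saline Tween buffer holding calcium plus EGTA and DTT.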 The conditions noted are these: Cy5-CALM1 binding fluorescence, higher = more signal.
For experiment [5] the target is unchanged. The experiment can be described thus: calcium-bound CALM1 binders on microarrays, profiling panel, artefact control for SMM control-protein annotation, biochemical, small-molecule microarray, Cy5-labelled CALM1, plus calcium (AID 1112).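 Also: score merges spot fluorescence with signal to noise from triplicate slides.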 The note with it: Cy5-CALM1 binding fluorescence, higher = more signal.
Experiment [6] is described as follows: small-molecule microarray binders of probe aWnt5a, primary screen, biochemical, biotinylated probe, 635/667 nm fluorescence (AID 1113).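 Also: score merges 667 nm fluorescence intensity with signal-to-noise per printed feature.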 The note with it: higher = more signal.
Experiment [7] in a line: small-molecule microarray binders of probe aShh, primary screen, biochemical, biotinylated probe, 635/667 nm fluorescence (AID 1114).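 Also: probe is biotin-labelled aShh protein from a stem cell growth factor screen; measures binding of labelled protein to compounds printed on the slide; score merges feature fluorescence at 667 nm with signal-to-noise.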 The conditions noted are these: higher = more signal.
A short description of experiment [8]: small-molecule microarray binders of probe aNog, primary screen, biochemical, biotinylated probe, 635/667 nm fluorescence (AID 1115).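 Also: probe is biotinylated aNog protein used at 0.15 µg/mL for 1 h at 4 C; z-score combines 667 nm fluorescence of each spot with its signal to noise.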 The conditions noted are these: higher = more signal.
Experiment [9] addresses Torsin-1A-interacting protein 1 (Homo sapiens) (UniProt Q5JTV8). The experiment can be described thus: LAP1 binders from COS7 cell lysate, primary screen, small-molecule microarray, 635/667 nm fluorescence (AID 1116). The note with it: COS7-hLAP1 lysate binding, 635 nm fluorescence, higher = more signal.
Experiment [10] concerns the target Alpha-bungarotoxin (Bungarus multicinctus) (UniProt P60615). The experiment can be described thus: alpha-bungarotoxin binders on microarray, profiling panel, artefact control for SMM control protein annotation, biochemical, small-molecule microarray, Alexa647 label, 635/667 nm fluorescence (AID 1117). The note with it: alpha-BTX-A647 binding fluorescence, higher = more signal.

Torsin-1A-interacting protein 1 (Homo sapiens), sequence (Q5JTV8 whole entry, looked up): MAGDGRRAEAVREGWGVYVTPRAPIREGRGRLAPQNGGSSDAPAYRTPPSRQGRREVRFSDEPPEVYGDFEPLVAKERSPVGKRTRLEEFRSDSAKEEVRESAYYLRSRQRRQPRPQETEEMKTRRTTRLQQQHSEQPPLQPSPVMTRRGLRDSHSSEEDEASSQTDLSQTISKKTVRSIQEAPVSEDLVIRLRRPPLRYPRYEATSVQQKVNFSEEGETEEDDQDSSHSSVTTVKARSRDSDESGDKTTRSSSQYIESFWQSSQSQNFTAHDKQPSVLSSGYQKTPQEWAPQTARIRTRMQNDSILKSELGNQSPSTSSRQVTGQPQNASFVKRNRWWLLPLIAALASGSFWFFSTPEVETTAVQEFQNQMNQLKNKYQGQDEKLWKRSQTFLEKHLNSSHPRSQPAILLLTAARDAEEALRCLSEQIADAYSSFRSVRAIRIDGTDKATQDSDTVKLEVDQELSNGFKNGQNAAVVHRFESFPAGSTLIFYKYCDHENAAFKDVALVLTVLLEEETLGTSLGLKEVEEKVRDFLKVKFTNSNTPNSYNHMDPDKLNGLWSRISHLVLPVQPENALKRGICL
Alpha-bungarotoxin (Bungarus multicinctus), sequence (P60615 whole entry, looked up): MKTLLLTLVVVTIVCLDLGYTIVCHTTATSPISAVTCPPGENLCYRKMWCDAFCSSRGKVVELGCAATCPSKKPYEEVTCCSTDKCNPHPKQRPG
Left-right determination factor 2 (Homo sapiens), sequence (O00292 whole entry, looked up): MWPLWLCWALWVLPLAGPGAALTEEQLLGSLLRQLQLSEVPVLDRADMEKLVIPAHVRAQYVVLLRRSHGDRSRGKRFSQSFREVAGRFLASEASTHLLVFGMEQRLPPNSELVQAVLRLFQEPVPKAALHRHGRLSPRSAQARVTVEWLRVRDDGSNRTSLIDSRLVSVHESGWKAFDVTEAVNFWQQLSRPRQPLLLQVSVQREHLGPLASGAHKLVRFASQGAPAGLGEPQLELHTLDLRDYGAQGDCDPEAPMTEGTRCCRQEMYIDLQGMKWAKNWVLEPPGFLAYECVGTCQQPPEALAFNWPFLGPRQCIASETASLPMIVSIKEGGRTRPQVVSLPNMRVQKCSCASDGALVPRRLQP

Regarding `CS(=O)(=O)CCOC(=O)C1=CC(c2ccc(CO)cc2)=CC(C2CC2)N(Cc2sc3ccccc3c2Cl)C=C1C(=O)OCCS(C)(=O)=O` (stereo not given), the composite z-score was 0.491 in experiment [1]; 0.815 in [3]; 0.0782 in [4]; 0.0677 in experiment [5]; -0.0685 in experiment [6]; 0.199 in [7]. In addition, the composite z-score in [8] came to 0.611; in experiment [9], 0.702; in experiment [10] it was 1.89. For the same compound, the z-score in experiment [2] is -1.7.
`COc1cccc(C)c1NC(=O)O[C@H]1[C@H](OC(=O)Nc2ccccc2-c2ccccc2)[C@H](OC(=O)Nc2ccccc2-c2ccccc2)[C@@H](OC)O[C@@H]1CO`: the composite z-score was 1.41 in experiment [1]; 0.679 in experiment [3]; 1.72 in experiment [4]; 0.11 in experiment [5]; 0.0304 in experiment [6]; -0.0192 in [7]. The composite z-score in experiment [8] is -0.518; in experiment [9], 1.26; in experiment [10], 0.688. The same compound displayed a z-score in experiment [2] of -2.36.
With `CCCC=C(CCC)[C@@H](NS(=O)(=O)c1ccc(C(F)(F)F)cc1)c1ccccc1`, the composite z-score in [1] was 0.608; in experiment [3] it was -0.318; in [4] it was 0.641; in experiment [5] it was 0.951; in experiment [6], 0.0853; in [7] it was -0.106. The composite z-score in [8] was 0.711; in experiment [9], -0.127; in experiment [10], 0.261. The compound further came in with a z-score in experiment [2] of -0.0015.
As to `C=CCNC(=O)[C@@H]1[C@H]2C(=O)O[C@H](c3ccccc3)[C@H](c3ccccc3)N2[C@H](c2ccccc2OCCO)[C@@]12C(=O)Nc1ccc(C#CCCO)cc12`, the composite z-score in experiment [1] was -0.489; in [3] it was 1.2; in experiment [4] it was 0.142; in experiment [5], -0.0836; in experiment [6], -0.147; in experiment [7], -0.273. The composite z-score is -0.0965 in experiment [8], 0.544 in experiment [9] and 0.0913 in experiment [10]. In experiment [2], this compound displayed a z-score of -0.364.
As to `CCCCCCc1nc(Cc2cc(OC)c(OC)c(OC)c2)cc2c1[Si](C(C)C)(C(C)C)OC2`, the composite z-score is -0.457 in experiment [1]; 0.186 in [3]; -0.112 in [4]; -0.302 in [5]; -0.0462 in [6]; -0.214 in [7]. For the same compound, the composite z-score in [8] was -0.174; in experiment [9], -0.136; in experiment [10], -0.0869. This compound came in with a z-score in experiment [2] of -1.96.
Take `COCC(=C=CC[C@H](O)c1ccc(CO)o1)CCO`: the composite z-score is 0.76 in experiment [1]; 0.173 in experiment [3]; -0.0876 in [4]; -0.249 in experiment [5]; 0.0108 in [6]; -0.0119 in experiment [7]. The composite z-score in experiment [8] was 0.502; in experiment [9], -0.0673; in experiment [10], 0.818. This compound also gave a z-score in experiment [2] of -0.793.
Take `COCCOC(=O)N1C(=O)[C@@]2(c3cc(C#CC4(O)CCCCCC4)ccc31)[C@H](C(=O)Nc1nc3ccccc3s1)[C@H]1C(=O)O[C@H](c3ccccc3)[C@H](c3ccccc3)N1[C@@H]2c1ccc(O)cc1`: the composite z-score in experiment [1] is 1.37; in [3] it was 1; in experiment [4] it was 1.29; in experiment [5] it was 0.102; in [6] it was -0.18; in experiment [7], -0.0849. Moreover, the composite z-score in experiment [8] was -0.188; in [9], 0.286; in experiment [10], 1.1. The z-score in experiment [2] was -0.895.
Take `C=C(COC)/C(=C/C[C@H](OC(=O)c1ccncc1)c1ccccc1OCCO)c1cc(C(=O)OC)ccc1OC`: the composite z-score in experiment [1] is 1.43; in experiment [3] it was 0.753; in experiment [4], -0.191; in experiment [5], -0.59; in [6] it was -0.0687; in [7], -0.494. For the same compound, the composite z-score is -0.145 in [8], -0.353 in experiment [9] and 0.251 in experiment [10]. In [2], this compound displayed a z-score of -2.76.
`C=CC[C@@H](OC(=O)Nc1ccc(SC)cc1)c1ccc(O)c(F)c1`: the composite z-score in experiment [1] was -0.148; in experiment [3], -0.28; in [4], -0.818; in experiment [5] it was -0.776; in experiment [6], -0.0991; in experiment [7] it was 0.42. The composite z-score is -0.036 in [8], 0.958 in experiment [9] and 0.26 in experiment [10]. Further, the z-score in [2] is 0.56.
`CC(=O)NCCCC[C@@H]1NC(=O)[C@@H]2C[C@H](C(=O)NCCCCCN)[C@H](c3ccc(O)cc3)N2C1=O`: the composite z-score in [1] is 1.32; in [3], 1.31; in experiment [4] it was 0.331; in [5] it was 0.711; in [6], 0.258; in experiment [7], -0.0794. Further, the values for the composite z-score in experiment [8], in experiment [9] and in [10] were -0.158, 1.31 and 0.766, respectively. The compound further yielded a z-score in experiment [2] of -0.663.
On to `CCOC(=O)C[C@H]1[C@H](OC(=O)Cc2ccc3c(c2)OCO3)[C@@H](NC(=O)c2ccc3ccccc3n2)c2cc(OCCCO)ccc2N1C(=O)c1ccccc1`, for which the composite z-score in [1] is 0.348; in [3], -0.0499; in [4] it was 0.179; in experiment [5] it was -0.564; in experiment [6], -0.0269; in experiment [7] it was -0.214. In addition, the results for the composite z-score in experiment [8], in experiment [9] and in experiment [10] were 0.0589, 0.49 and 0.611, respectively. In experiment [2], this compound gave a z-score of -1.26.
As for `Cc1ccc(S[C@]2(C(=O)NCCN3CCOCC3)CC(=O)N(Cc3ccccc3Cl)[C@@H]2c2ccc(CO)cc2I)cc1`, the composite z-score in [1] is 0.772; in experiment [3], -1.45; in experiment [4] it was 0.0002; in experiment [5], 0.154; in experiment [6], 0.522; in [7], 0.464. The composite z-score in experiment [8] is 2.2; in experiment [9] it was 2.35; in experiment [10], -0.903. The z-score in experiment [2] was -1.25.
With `C=CCC(OC(C)=O)[C@@H]1[C@@H](N(Cc2ccc(-c3ccccc3)cc2)C(=O)c2ccc(-c3ccccc3)cc2)c2cc(OCCCO)ccc2N1C(=O)c1ccc2ccccc2c1` (stereo not given in full), the composite z-score in [1] was 0.508; in experiment [3], -0.0379; in [4], 0.493; in experiment [5], 0.839; in experiment [6], -0.11; in [7], 0.0141. The composite z-score was -0.284 in experiment [8], 0.0403 in [9] and -0.116 in [10]. Moreover, the z-score in experiment [2] was -0.415.
For `O=C1N(Cc2ccccc2)c2ccccc2C[C@]12N=C(c1ccc(OCCCO)cc1)O[C@@H]2c1ccccc1`, the composite z-score in experiment [1] was 0.732; in [3], 0.133; in [4], 0.51; in [5], -0.249; in [6], -0.0179; in experiment [7], -0.332. The composite z-score is -0.356 in experiment [8], -0.0883 in experiment [9] and 0.743 in experiment [10]. Also, in [2], the z-score was -3.02.
`CC1CC/C=C\[C@H]2OC34C=CCN(Cc5ccccc5)C(=O)[C@H]3N(C(CO)C(C)C)C(=O)[C@@H]4C2C(=O)O1` (stereo not given in full): the composite z-score in [1] is -0.376; in experiment [3] it was -0.369; in experiment [4], -0.862; in experiment [5] it was -0.528; in [6], -0.176; in experiment [7], -0.0709. For the same compound, the composite z-score in [8] was -0.12; in experiment [9] it was 0.344; in [10] it was -0.677. The compound further showed a z-score in experiment [2] of -0.386.
As for `COC(=O)C(CC#Cc1ccc2c(c1)[C@]1(C(=O)N2)[C@H](c2ccc(O)cc2)N2[C@H](c3ccccc3)[C@H](c3ccccc3)OC(=O)[C@H]2[C@@H]1C(=O)NC[C@H](O)c1ccccc1)C(=O)OC`, the composite z-score in [1] was 0.829; in [3] it was 0.337; in [4], 0.175; in experiment [5], -0.102; in [6] it was -0.0606; in [7], -0.0709. Also, the results for the composite z-score in experiment [8], in [9] and in experiment [10] were 0.0169, 1.24 and 0.624, respectively. Moreover, in [2], the z-score is -1.04.
For the compound `COc1ccc(C#Cc2ccc3c(c2)[C@]2(C(=O)N3)[C@H](c3ccc(O)cc3)N3[C@H](c4ccccc4)[C@H](c4ccccc4)OC(=O)[C@H]3[C@@H]2C(=O)Nc2nc3ccccc3s2)cc1`, the composite z-score in experiment [1] is 1.26; in experiment [3], 0.739; in experiment [4], 1.11; in experiment [5], 0.495; in [6], -0.0685; in experiment [7], -0.0813. Further, the figures for the composite z-score in experiment [8], in experiment [9] and in experiment [10] were 0.352, 1.22 and 1.25, respectively. The z-score in experiment [2] is -1.13.
